hNpr1 antagonist: Natriuretic polypeptide receptor (hNpr1) antagonism - Primary qHTS; Atrial natriuretic peptide receptor 1 (Homo sapiens), P16066; HEK293 hNpr1 GloSensor cGMP, ANP-stimulated luminescence; Potency, µM (top dose mostly 46.3 µM), without a hit: top-dose activity change, negative = inhibition, actives largely listed as inhibitors; actives 1.6% (n = 76,000); calls by dose curve; note: nearly all actives have a fitted effect of over 60% in size
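HEK293 cells stably expressing human Npr1 and cGMP GloSensor pGS-40F, loaded 2 h with 2% GloSensor reagent, given compound 30 min at room temperature. Luminescence read before and 20 min after 0.1 nM hNppA.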
GPT2 inhibitor: Primary qHTS assay for inhibitors of Glutamate pyruvate transaminase 2 (GPT2); Alanine aminotransferase 2 (Homo sapiens), Q8TD30; Potency, µM (highest dose often 57.7 µM), for inactives: at the highest dose activity change, negative = inhibition, usual class: inhibitors; Recombinant GPT2, coupled pyruvate oxidase/HRP Amplex Red fluorescence; actives 0.25% (n = 100,000); note: nearly all actives have a fitted effect of over 60% in size
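Recombinant GPT2 (10ng/uL) with 250uM a-KG and 2mM L-alanine, 30 min at room temperature, in HEPES pH 7.5 buffer. Pyruvate detected by pyruvate oxidase/HRP/Amplex Red fluorescence after 30 min in the dark; AOA (50uM) as positive control.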
NIH3T3 tox: Cytotoxic Profiling in NIH 3T3 Cell Line of Diverse Libraries Using Quantitative High-Throughput Screening; actives 4.3% (n = 94,000); NIH 3T3 viability, CellTiter-Glo ATP luminescence, 48-72 h; Potency, µM (doses to about 96.7 µM), inactives show top-dose activity change, negative = cytotoxicity, actives largely listed as inhibitors; note: nearly all actives have a fitted effect of over 55% in size
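ATP-dependent luminescence (CellTiter-Glo) served as the viability signal for NIH 3T3 cells treated with compound for 48 or 72 hr at 37 °C.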
HEK cytotox: Cytotoxic Profiling in HEK 293 Cell Line of Diverse Libraries Using Quantitative High-Throughput Screening; Potency, µM (doses to about 115 µM), for inactives: at the highest dose activity change, negative = cytotoxicity, usual class: inhibitors; AID 1345083, 2018; HEK 293 viability, ATP luminescence (CellTiter-Glo), 48-72 h; actives 6.6% (n = 94,000); note: nearly all actives have a fitted effect of over 60% in size
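HEK 293 cells seeded at 250 cells/well were exposed to compound for 48 or 72 hr at 37 degree Celsius. Viability taken as ATP content by CellTiter-Glo luminescence.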
FLuc inh: Firefly luciferase inhibition profiling of diverse chemical library using quantitative high-throughput screening; purified P. pyralis luciferase, luminescence, biochemical; Potency, µM (titrated, usually from 115 µM), usual class: inhibitors; actives 2.5% (n = 76,000); AID 1347043, 2019; note: nearly all actives have a fitted effect of over 65% in size
Target sequence (P08659 whole entry, looked up): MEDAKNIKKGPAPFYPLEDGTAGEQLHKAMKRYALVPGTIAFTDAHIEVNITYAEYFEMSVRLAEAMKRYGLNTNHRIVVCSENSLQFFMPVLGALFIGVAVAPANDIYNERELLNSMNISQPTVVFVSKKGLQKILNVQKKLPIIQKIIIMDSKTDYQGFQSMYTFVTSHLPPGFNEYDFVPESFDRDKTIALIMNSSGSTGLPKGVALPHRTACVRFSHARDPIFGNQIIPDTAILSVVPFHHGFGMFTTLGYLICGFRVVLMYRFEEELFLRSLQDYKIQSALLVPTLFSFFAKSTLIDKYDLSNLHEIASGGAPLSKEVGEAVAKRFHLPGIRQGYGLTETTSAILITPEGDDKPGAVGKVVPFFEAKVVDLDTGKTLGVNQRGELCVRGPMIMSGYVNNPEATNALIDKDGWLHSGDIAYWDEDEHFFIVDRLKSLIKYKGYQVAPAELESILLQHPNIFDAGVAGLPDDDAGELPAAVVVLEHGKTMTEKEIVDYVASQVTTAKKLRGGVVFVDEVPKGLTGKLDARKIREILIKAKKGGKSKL
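FLuc 10nM, D-luciferin 10uM, ATP 10uM, Mg acetate 10mM, Tris acetate pH 7.5, Tween/BSA; cpd qHTS; enzyme added last; CCD luminescence.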
Starred values were filed as active, the others as inactive; i = inactive; ? = inconclusive; nt = no result shown; [ ] = another dose, or the depositor's remark. A selection: hits, their analogues and other compounds. The true share with any hit is near 10%. Unless noted, calls come from the whole dose curve; as a rule, active = well fitted curve in the direction sought with a large enough effect; inconclusive = small, poorly fitted or top-dose-only effect, or another doubt; inactive = no such curve, though single readings can be large; an effect the other way counts as inactive or inconclusive. % is set by controls: 0 for no effect and ±100 for the full control effect; potency is the fitted concentration of half-maximal effect.

SMILES	hNpr1 antagonist	GPT2 inhibitor	NIH3T3 tox	HEK cytotox	FLuc inh
Cc1nc2ccc(C(=O)NCc3cccnc3Oc3ccccc3C)cc2[nH]1	-20%	i	50µM*	?	i
Cc1nn2c(c1-c1ccccc1Oc1ccccc1)N(C(=O)Cc1ccccc1)CCC2	?	-11%[88.5 µM]	?	79µM*	i
CC(=O)Oc1c(-c2ccc(NC(=O)C3CC3)cc2)c(-c2ccc3c(c2)OCO3)nn1-c1cccc(C)c1	-5%	14µM*	?	?	i
Cc1cnc(Nc2ccc(N3CCN(C)CC3)cc2)nc1Nc1cccc(S(=O)(=O)NC(C)(C)C)c1	nt	19µM*	nt	nt	nt
COc1ccccc1Nc1ccnc(N2CCCC(C(=O)NCC(F)(F)F)C2)n1 (centres undefined)	nt	0%	?	?	nt
O=C(NCc1ccc(Cl)cc1)C1CCN(c2ccnc3ccnn23)CC1	nt	-17%	?	?	nt
COc1ccc(CN2CC[C@H](c3nc4c(C(N)=O)cccc4[nH]3)C2)cc1	-12%[70.6 µM]	-25%[88.5 µM]	?	?	i
Cc1cc2c(-c3cccc(S(C)(=O)=O)c3)nc(-c3c(C)noc3C)cc2[nH]1	?	-10%[88.5 µM]	8.9µM*	?	i
Cc1nn2c(c1-c1ccccc1N1CCCC1)N(C(=O)C1CCOCC1)CCC2	-2%[70.6 µM]	i	?	100µM*	i
O=C(Cc1ccccc1)N1CCC2(CC1)CC(c1cccc(C(F)(F)F)c1)=NO2	nt	nt	?	45µM*	nt
COCCOc1ccnc(-c2noc([C@@H]3CCCN3Cc3cn(C)c4ccccc34)n2)c1	7%[70.6 µM]	?	?	?	i
COc1ccc([C@H]2C[C@@H](O)[C@@H](O)[C@@H]2NCc2cccc(C#N)c2)cc1	-3%[70.6 µM]	-21%[88.5 µM]	89µM*	-24%[172 µM]	i
CN1CCC(N(Cc2ccccc2)[C@@H]2C[C@@H]3CO[C@H](c4ccccc4)C[C@@H]3C2)CC1	nt	nt	14µM*	?	nt
COc1cc(O)c2c(c1)/C=C/C[C@H](O)[C@H](O)C(=O)/C=C\C[C@H](C)OC2=O	nt	i	nt	nt	nt
COc1cccc(NC(=O)C2(C)CN(C)Cc3ccc(NCc4ccccc4)nc32)c1 (centres undefined)	-2%[70.6 µM]	0%[88.5 µM]	40µM*	?	i
O=C(NCCOc1ccccc1)c1cnc2n1CCN(Cc1cccs1)CC2	-9%[70.6 µM]	i	?	?	i
O=C(NCc1cccc(Cl)c1)c1nc2sccn2c1-c1cccnc1	nt	i	?	?	nt
Cc1ccccc1-c1nccc2c(=O)cc(N(C)C3CCOCC3)oc12	-4%[70.6 µM]	-13%[88.5 µM]	25µM*	-26%[172 µM]	i
CCOC(=O)c1ccc(NC(=O)c2ccc3c(c2)N(C)C2CCCCN2C3=O)cc1 (centres undefined)	0%	i	?	35µM*	i
CN1CCN(c2cc(=O)c3ccnc(-c4cccc(CO)c4)c3o2)CC1	-4%[70.6 µM]	5%[88.5 µM]	?	-6%[172 µM]	i
O=c1cc2c(nn1Cc1cccc(Br)c1)CCCCC2	1%	?	?	?	32µM*
CN(C)C(=O)c1cc(-c2ccccc2F)nc2c1cnn2C	nt	nt	?	-21%[172 µM]	nt
CCC1Oc2ccc(NC(=O)Cc3ccccc3)cc2CN(Cc2ccc(F)cc2)C1=O (centres undefined)	-6%	i	?	?	i
CCCCN1CCN(C(=O)C2CCCN(c3cnn(Cc4ccccc4)c(=O)c3)C2)CC1 (centres undefined)	-1%	0%	-15%	?	i
O=C1COc2ccc(OCc3cccnc3)nc2CN1CCOc1ccccc1	?	i	?	?	i
SMILES	hNpr1 antagonist	GPT2 inhibitor	NIH3T3 tox	HEK cytotox	FLuc inh
COc1ccccc1-c1nc(C(=O)NCCc2ccc(Cl)cc2)n2ccncc12	nt	4%	28µM*	?	nt
CC1=C[C@@H](CNS(=O)(=O)c2ccccc2)[C@H](C(C)C)C[C@H]1CC(=O)O	5%[70.6 µM]	1%[88.5 µM]	?	-5%[172 µM]	i
COc1ccccc1C(=O)N1CCC2(CC1)COc1ccccc1CN2	6%[70.6 µM]	i	?	63µM*	i
C=C(C)C1CC2(CO)C(=CC1=O)CCC(O)C2C (centres undefined)	nt	i	nt	nt	nt
Cc1nn(-c2ccccc2)c2c1C(C1CC1)N(C1CN(C(=O)c3ccncc3)C1)C2=O (centres undefined)	nt	nt	-1%	4%	nt
COCCn1ccc2ccc(C(=O)NC3CCCc4c3[nH]c3ccccc43)cc21 (centres undefined)	1%	-4%	?	?	i
COc1ccc(-n2nc3n(c2=O)CCN(Cc2ccsc2)C3)cc1	nt	i	32µM*	?	nt
c1coc(CN2CCc3c(sc4ncnc(N5CCOCC5)c34)C2)c1	-1%	i	?	?	i
Cc1ccc2nc(C3CCCN(Cc4cccc(-c5ccc(F)cc5F)c4)C3)[nH]c(=O)c2c1 (centres undefined)	-25%	-6%	?	?	i
O=C(Nc1ccc(F)cc1)C1CCc2nnc(C3CC3)n21 (centres undefined)	nt	i	-6%	5%	nt
CCC1Oc2ccc(NC(=O)c3ccccc3F)cc2CN(Cc2ccccc2F)C1=O (centres undefined)	-3%	i	?	?	i
O=C(CCc1cc(Cl)no1)N1CCc2nc3cc(-c4ccccc4)[nH]n3c(=O)c2C1	-9%	i	-18%	?	?
CC(=O)Nc1ccc(CC(=O)N2CCc3c(nc4cc(-c5ccccc5Cl)[nH]n4c3=O)C2)cc1	-13%	i	-18%	-2%	?
COc1cc(CN2C[C@@H](F)[C@@H](OCc3nc4ccc(F)cc4[nH]3)C2)cc(OC)c1OC	1%[70.6 µM]	i	-12%[138 µM]	-16%[172 µM]	i
CCOC(=O)c1ccc(NC(=O)Cn2c(N3CCN(c4ccccc4)CC3)nc(C)cc2=O)cc1	-18%	-10%	32µM*	40µM*	i
Cc1ccc(CN2CCn3c(nn(-c4ccc([N+](=O)[O-])cc4)c3=O)C2)cc1	?	i	?	45µM*	i
CCCCc1cc(C[C@H]2CNCC[C@H]2CC(=O)NCc2ccccc2)no1	?	0%[88.5 µM]	?	71µM*	i
O=C(Nc1cccc(C(F)(F)F)c1)N[C@H]1CO[C@H]2[C@@H]1OC[C@@H]2n1nnnc1Oc1ccc(-n2ccnc2)cc1	?	2%	22µM*	32µM*	i
